# Results as given in the supplement of paper PMC7156485.
# ± gives the standard deviation of the averaged measurements.
# Assays:
# Details in all cases: concentration: 10 µM; 24 h
# HCC1569 [1] = test: cell number relative to DMSO (% of DMSO); higher = more cells (less growth inhibition / toxicity)
# In short: (§1)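 HCC1569 and TDF cells (800 per well, 384-well plates, RPMI with 10% FBS) were treated with compounds at 10 µM for 24 h at 37 °C, in triplicate. Cells were fixed in 3.7% formaldehyde and stained with a rabbit anti-H1.0 antibody, an AlexaFluor 647 secondary and DAPI; six fields per well were imaged at ×10. H1.0 nuclear intensity or cell number is expressed as percent of the plate DMSO control, taking the median of replicates. HCC1569 values were smoothed for positional effects.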
# TDF [2] = test: as above
# In short: as §1
# TDF [3] = test: H1.0 immunofluorescence intensity relative to DMSO (% of DMSO); higher = stronger H1.0 induction, active = 120 or more
# In short: as §1
# HCC1569 [4] = test: H1.0 immunofluorescence intensity relative to DMSO (% of DMSO); higher = stronger H1.0 induction, active = 140 or more
# In short: as §1
# 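Throughout, for H1.0 immunofluorescence intensity relative to DMSO: TDF is a line of transformed human dermal fibroblasts of mesenchymal origin.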
# 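Throughout, for cell number relative to DMSO: TDF denotes transformed human dermal fibroblasts of mesenchymal origin.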
Compound,cell number (HCC1569 [1]),cell number (TDF [2]),H1.0 immunofluorescence intensity (TDF [3]),H1.0 immunofluorescence intensity (HCC1569 [4])
COc1cc(-c2oc3cc(O)cc(O)c3c(=O)c2OC2OC(CO)C(O)C(O)C2O)ccc1O (configuration not stated) [Isorhamnetine-3-glucoside],102,98.2,97.6 (inactive),85.8 (inactive)
N[C@H](C(=O)O)c1cccc(O)c1 [(S)-3-Hydroxyphenylglycine],95.2,99.7,102 (inactive),100 (inactive)
"Cl.c1ccc(C2CCCC2NC2=NCCCCCCCCCCC2)cc1 (configuration not stated) [MDL 12,330A hydrochloride]",105,109,85.7 (inactive),88.1 (inactive)
Cl.Cl.Cl.NCCCCNCCCN [Spermidine trihydrochloride],99.7,97.2,102 (inactive),82 (inactive)
CCCCCC(O)C=CC=CCC=CCCCCCCC(=O)O (configuration not stated),99.9,104,99.2 (inactive),94.6 (inactive)
CC(C)=CCCC(C)(O)C1CCC2(C)C1CCC1C3(C)CCC(=O)C(C)(C)C3CCC12C (configuration not stated) [Dipterocarpol],95.8,102,97.8 (inactive),82.7 (inactive)
"CCCCCCCCC#CCC#CCC#CCCCC(=O)O [5,8,11-Eicosatriynoic acid]",97.5 ± 3.3,97.3 ± 8,107 (inactive),98.5 (inactive)
CC1COc2c(N3CCN(C)CC3)c(F)cc3c(=O)c(C(=O)O)cn1c23 (configuration not stated) [Ofloxacin],101.5 ± 0.68,101 ± 5.3,95 (inactive),96.5 (inactive)
O=C(O)c1cc2cc(F)ccc2[nH]1 [5-Fluoroindole-2-carboxylic acid],99.3,89,102 (inactive),98.6 (inactive)
Cl.Cl.NCCNc1ncc(C(N)=O)c(Nc2cccc(C(F)(F)F)c2)n1.O.O [Syk Inhibitor II],82.1,84.7,88.2 (inactive),148 (active)
Cc1nc(Nc2ncc(C(=O)Nc3c(C)cccc3Cl)s2)cc(N2CCN(CCO)CC2)n1 [Dasatinib],45.9,93.4,107 (inactive),171 (active)
c1cc(OCCN2CCCCC2)cc(-c2n[nH]c3ccc(-c4ncn[nH]4)cc23)c1,88.3,107,84.6 (inactive),115 (inactive)
CC1=CCCC(C)(O)C=CC(C(C)C)C(OC(=O)c2ccc(O)cc2)C1 (configuration not stated) [Feroline],102,96,102 (inactive),93.3 (inactive)
N#CC(=Cc1ccc(O)c(O)c1)C(=O)NCCCc1ccccc1 [Tyrphostin AG 555],79.8,90.7,88.6 (inactive),107 (inactive)
"COC(=O)[C@@H](N)Cc1ccc(O)c(O)c1.Cl [L-3,4-Dihydroxyphenylalanine methyl ester hydrochloride]",102,110,94.8 (inactive),96.8 (inactive)
Cl.c1ccc2c(CC3=NCCN3)cccc2c1 [Naphazoline hydrochloride],96.1,108,91.2 (inactive),90.2 (inactive)
O=C(O)CCCc1c[nH]c2ccccc12 [Indole-3-butyric acid],104,99,98.4 (inactive),86.6 (inactive)
Nc1nc(N)c2nc(-c3ccccc3)c(N)nc2n1 [Triamterene],98.6,112,85.8 (inactive),102 (inactive)
"O=c1[nH][nH]c2nnc(-c3c(-c4ccccc4)nn4ccccc34)cc12 [ERK Inhibitor II,                   Negative control]",98.3,98.8,95.5 (inactive),122 (inactive)
C[N+](C)(C)C(Cc1c[nH]c(=S)[nH]1)C(=O)[O-] (configuration not stated) [Ergothioneine],100,103,101 (inactive),99.9 (inactive)
CCn1nc(C(=O)O)c(=O)c2cc3c(cc21)OCO3 [Cinoxacin],97.6,105,95.7 (inactive),97.5 (inactive)
COc1cc(/C=C/C(=O)NCCn2c(C)cc3ccccc32)cc(OC)c1OC,103,96.6,103 (inactive),106 (inactive)
O=c1c2ccccc2[nH]c(=S)n1CCN1CCC(=C(c2ccc(F)cc2)c2ccc(F)cc2)CC1 [Diacylglycerol Kinase Inhibitor II],105 ± 1.1,93.8 ± 1.5,93.9 (inactive),94.1 (inactive)
